BAZ2B inh = BAZ2B (human) inhibition. Q9UIF8. AlphaScreen BAZ2B-H3K14Ac peptide displacement. Potency, µM (highest dose often 114 µM), most hits filed as inhibitors. 360,000 tested, 4.4% active; also: nearly all actives have a fitted effect of over 60% in size
Target sequence (Q9UIF8 whole entry, looked up): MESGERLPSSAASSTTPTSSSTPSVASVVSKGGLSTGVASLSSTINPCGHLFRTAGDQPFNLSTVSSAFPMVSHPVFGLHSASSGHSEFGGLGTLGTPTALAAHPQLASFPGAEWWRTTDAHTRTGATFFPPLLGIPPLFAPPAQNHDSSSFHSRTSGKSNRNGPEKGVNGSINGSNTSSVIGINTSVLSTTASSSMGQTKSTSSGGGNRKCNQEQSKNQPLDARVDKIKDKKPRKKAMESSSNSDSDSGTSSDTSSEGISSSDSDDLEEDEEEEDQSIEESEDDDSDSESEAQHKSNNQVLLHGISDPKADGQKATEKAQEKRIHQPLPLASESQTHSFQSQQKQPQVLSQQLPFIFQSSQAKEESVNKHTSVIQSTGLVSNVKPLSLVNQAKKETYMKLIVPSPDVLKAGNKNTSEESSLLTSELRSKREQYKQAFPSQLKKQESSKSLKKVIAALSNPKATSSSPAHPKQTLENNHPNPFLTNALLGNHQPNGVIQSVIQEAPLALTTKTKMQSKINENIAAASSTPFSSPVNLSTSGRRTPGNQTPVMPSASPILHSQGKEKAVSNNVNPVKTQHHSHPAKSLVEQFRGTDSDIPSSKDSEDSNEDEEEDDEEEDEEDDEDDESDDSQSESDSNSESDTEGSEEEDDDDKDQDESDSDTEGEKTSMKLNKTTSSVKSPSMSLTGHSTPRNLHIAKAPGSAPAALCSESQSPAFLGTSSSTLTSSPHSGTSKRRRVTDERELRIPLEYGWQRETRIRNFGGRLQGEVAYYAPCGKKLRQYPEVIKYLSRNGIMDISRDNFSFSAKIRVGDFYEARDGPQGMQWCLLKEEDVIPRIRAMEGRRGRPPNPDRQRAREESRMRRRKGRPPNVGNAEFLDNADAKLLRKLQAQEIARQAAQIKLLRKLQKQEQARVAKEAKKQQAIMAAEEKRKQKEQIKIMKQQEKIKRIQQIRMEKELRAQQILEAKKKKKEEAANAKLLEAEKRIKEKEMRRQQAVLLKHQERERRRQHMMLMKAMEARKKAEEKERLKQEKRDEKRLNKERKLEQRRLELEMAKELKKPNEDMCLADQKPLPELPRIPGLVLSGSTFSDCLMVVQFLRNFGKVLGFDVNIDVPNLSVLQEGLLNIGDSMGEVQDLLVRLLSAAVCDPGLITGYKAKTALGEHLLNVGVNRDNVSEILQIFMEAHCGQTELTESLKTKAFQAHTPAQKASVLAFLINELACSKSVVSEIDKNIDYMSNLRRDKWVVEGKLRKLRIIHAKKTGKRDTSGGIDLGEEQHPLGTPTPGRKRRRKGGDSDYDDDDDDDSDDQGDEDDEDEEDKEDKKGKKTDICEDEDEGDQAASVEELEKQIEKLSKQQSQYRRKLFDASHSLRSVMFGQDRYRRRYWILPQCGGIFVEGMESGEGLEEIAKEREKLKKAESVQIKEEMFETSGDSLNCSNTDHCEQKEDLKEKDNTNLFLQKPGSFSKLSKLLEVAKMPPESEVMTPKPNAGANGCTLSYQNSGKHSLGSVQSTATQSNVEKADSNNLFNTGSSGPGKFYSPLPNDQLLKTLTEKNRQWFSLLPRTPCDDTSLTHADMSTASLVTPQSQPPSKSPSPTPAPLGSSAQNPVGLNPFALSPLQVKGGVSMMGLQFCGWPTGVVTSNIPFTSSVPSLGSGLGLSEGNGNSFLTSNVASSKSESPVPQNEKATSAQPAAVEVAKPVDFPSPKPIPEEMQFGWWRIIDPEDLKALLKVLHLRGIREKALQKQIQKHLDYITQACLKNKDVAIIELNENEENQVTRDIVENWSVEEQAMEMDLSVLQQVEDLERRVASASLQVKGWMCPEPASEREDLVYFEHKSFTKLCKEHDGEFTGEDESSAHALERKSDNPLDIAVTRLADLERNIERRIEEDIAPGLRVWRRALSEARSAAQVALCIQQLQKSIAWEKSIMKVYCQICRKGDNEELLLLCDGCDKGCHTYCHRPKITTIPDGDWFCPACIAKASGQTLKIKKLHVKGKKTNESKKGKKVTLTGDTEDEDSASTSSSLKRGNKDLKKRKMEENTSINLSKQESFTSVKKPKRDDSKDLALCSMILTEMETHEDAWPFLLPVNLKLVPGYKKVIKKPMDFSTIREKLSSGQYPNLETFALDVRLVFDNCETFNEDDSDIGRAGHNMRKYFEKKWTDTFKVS
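AlphaScreen displacement: compounds (up to 110uM) incubated 30 min at room temperature with a preformed 50 nM BAZ2B/50 nM biotinylated H3K14Ac peptide complex in PBS pH 7.4 with Tween-20. Donor and acceptor beads at 10 ug/mL final added, 20 min light-protected before reading.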
G9a block = G9a (human) methyltransferase inhibition; AID 504332; Q96KQ7; Potency, µM (series often up to 102 µM), usual class: inhibitors; G9a H3K9 monomethylation, AlphaScreen, 2 h; 350,000 tested, 8.8% active; also: nearly all actives have a fitted effect of over 75% in size
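Methyltransferase reactions run at room temperature for 2 h (20 nM enzyme, 500 nM biotin-H3K9 peptide, 20 uM SAM) after a 15 min compound preincubation; product detected by AlphaScreen beads and anti-H3K9me1 antibody.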
Sfp inh = Sfp phosphopantetheinyl transferase inhibition. Q9F4F7. Biochemical Sfp PPTase activity, qHTS. Potency, µM, actives largely listed as inhibitors. 310,000 tested, 3.5% active. AID 1490;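 also: the enzyme is Sfp with the accession as filed and its product quenches rhodamine fluorescence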
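Step 1, compound plus 15 nM Sfp-PPTase, 15 min, room temperature. Step 2, add rhodamine-CoA (5 uM) and BHQ-2-YbbR (12.5 uM). Step 3, read 525/598 nm fluorescence at 0 and 30 min.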
JMJD2A Tudor inh = JMJD2A Tudor domain (human) inhibition; O75164; AlphaScreen JMJD2A-Tudor / H3K4me3 peptide binding; Potency, µM (doses to about 114 µM), actives largely listed as inhibitors; 390,000 tested, 4.4% active; AID 504339; also: nearly all actives have a fitted effect of over 50% in size
HP1b chromo inh = HP1-beta chromodomain-methylated histone interaction inhibition; P83916; AlphaScreen HP1-beta / biotin-H3K9me3 peptide binding; Potency, µM (top dose mostly 114 µM), hits mostly inhibitors; 390,000 tested, 0.56% active; also: nearly all actives have a fitted effect of over 70% in size
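Compound inhibition of the preformed complex between 50 nM HP1-beta and 50 nM biotinylated H3K9me3 peptide was read by AlphaScreen. Buffer was PBS pH 7.4 with 0.01% Tween-20. Incubations ran 30 min at room temperature, with 10 ug/mL donor/acceptor beads.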
ALOX12 inh = blocks human arachidonate 12S-lipoxygenase; P18054; purified 12hLO, xylenol orange hydroperoxide absorbance; Potency, µM (highest dose often 108 µM), hits mostly inhibitors; 580,000 tested, 1.1% active; AID 1671190
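Hydroperoxide product was detected by ferrous iron/xylenol orange as the 573 to 405 nm absorbance ratio. Arachidonic acid at 40 uM (final) was turned over for 30 min at room temperature by 150 nM human 12hLO, pH 7.0 Hepes buffer, after 15 min compound preincubation.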
A number is an active result; i = inactive; ? = inconclusive; nt = not tested or not shown; [ ] = another dose, or the depositor's remark. This is a sample that favours compounds with a hit; in the whole collection about 8.7% have one here. Calls follow the shape of the dose curve; as a rule, active = well fitted curve in the direction sought with a large enough effect; inconclusive = small, poorly fitted or top-dose-only effect, or another doubt; inactive = no such curve, though single readings can be large; an effect the other way counts as inactive or inconclusive.

SMILES	BAZ2B inh	G9a block	Sfp inh	JMJD2A Tudor inh	HP1b chromo inh	ALOX12 inh
COCCc1noc([C@@H]2CN(Cc3ccc4c(c3)CCO4)C[C@H]2CO)n1	nt	nt	nt	nt	nt	i
COc1ccc(C(=O)C[n+]2cccc(C)c2C)cc1[N+](=O)[O-]	i	nt	i	i	i	i
Cc1cc(C)cc(OCC(=O)N(Cc2ccc(N(C)C)cc2)C2CCS(=O)(=O)C2)c1 (stereo unspecified)	40µM	i	i	63µM	?	i
Cc1ccc(NS(=O)(=O)c2ccc3[nH]c4c(c3c2)CCCCCC4)cc1	40µM	?	nt	?	i	?
Cc1nc2ccccn2c1-c1csc(Nc2cccc(C(=O)O)c2)n1	i	45µM	79µM	i	i	i
C=C(C)CCOC(=O)C(CC(=O)O)NCc1ccco1 (stereo unspecified)	35.5µM	11.2µM	?	35.5µM	i	i
Nc1ccccc1Nc1cc(-c2cccc(Cl)c2)nn1-c1ccccc1	22.4µM	28.2µM	i	22.4µM	?	i
Cc1ccc(C(=O)N(Cc2ccc(N(C)C)cc2)CC2CCCO2)cc1 (stereo unspecified)	35.5µM	12.6µM	nt	?	i	i
CC(C)C(=O)NC(=S)Nc1ccccn1	i	56µM	i	?	i	?
N#C/C(=C/c1ccc(OCc2ccccc2)cc1)C(=O)NC1CCCCC1	i	i	i	i	i	i
COc1ccc(NC(=O)c2c(NCc3ccc(C)o3)sc3c2CCC(C)C3)c(OC)c1 (stereo unspecified)	i	16µM	nt	28µM	i	?
CNC(=O)[C@@H]1CN(C(=O)c2ccncc2)C[C@H]1CO	nt	nt	nt	nt	nt	i
Cc1[nH]c2ccc(F)cc2c1CCN(Cc1ccco1)C(=S)NC(C)(C)C	nt	?	i	?	i	i
CCCCC(=O)NC1C2CC3CC(C2)CC1C3 (stereo unspecified)	nt	nt	nt	nt	nt	i
O=C(Nc1ccccc1)N(Cc1ccc(Cl)cc1)c1ccccn1	nt	nt	nt	nt	nt	i
CCc1nc2ccc(C(=O)NCc3ccc(C)o3)cc2nc1CC	i	i	i	i	i	i
CCCc1ccc(C(=O)NNc2cc(Cl)ccc2Cl)cc1	i	?	i	i	i	?
c1ccc(CSc2nnnn2-c2ccccc2)cc1	i	i	i	i	i	i
CCOC(=O)c1sc2nc3c(SCC(=O)O)cc(C(=O)c4ccccc4O)cn3c(=O)c2c1C	16µM	32µM	i	10µM	?	i
O=C(/C=C/c1ccc(Br)cc1)c1ccco1	i	i	i	i	i	i
O=C(CSc1ccc(-c2ccco2)nn1)NCc1ccc(F)cc1	i	44.7µM	?	i	i	i
O=C(COc1ccccc1)Nc1nnc(-c2ccc(Cl)s2)o1	?	i	i	89µM	i	i
CCC(c1ccc(O)c(O)c1)C(CC)c1ccc(O)c(O)c1 (stereo unspecified)	nt	nt	nt	79µM	?	nt
O=C(NCCCO)C(=O)NCC1OCCCN1S(=O)(=O)c1cccs1 (stereo unspecified)	i	i	i	i	i	i
CC(C)CCNC(=O)NC(=O)CSc1ccc(S(=O)(=O)N2CCOCC2)cn1	i	1.6µM	nt	i	i	?
SMILES	BAZ2B inh	G9a block	Sfp inh	JMJD2A Tudor inh	HP1b chromo inh	ALOX12 inh
COc1cc(OC)c(OC)cc1/C=N/Nc1nc2ccccc2[nH]1	i	i	i	i	i	i
Cc1cccc(NCc2ccccc2O)c1C	i	?	i	?	i	?
O=C(O)c1cc(N(Cc2ccccc2O)Cc2ccccc2O)ccc1O	nt	nt	56.2µM	50.1µM	i	?
Cc1ccccc1OC(C)C(=O)Nc1ccc(S(=O)(=O)Nc2nccs2)cc1 (stereo unspecified)	i	50µM	i	i	i	i
O=C(COc1cccc2ccccc12)Nc1cc(Cl)ccc1C(=O)O	i	i	i	i	i	?
COc1ccc(OC)c2sc(Cl)nc12	i	28.2µM	i	i	i	i
O=C1Nc2ccccc2SC1c1ccccc1 (stereo unspecified)	i	i[0.501 µM]	i	i	i	i
